The results in this text go back to PubChem BioAssay.

The structures appear in SMILES notation.

The first experiment can be described thus: small molecules captured by biotinylated probe aFSTL3 – biochemical, small-molecule microarray, fluorescence 635/667, stem cell growth factor project, primary screen (AID 1064).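 Further: measures binding of the biotinylated anti-FSTL3 antibody to printed compounds.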 The following applies: higher = more signal.
Molecule `CCCNC(=O)[C@@]1(c2ccc([N+](=O)[O-])cc2)CC(=O)N(C2CCCCC2)[C@@H]1c1ccc(CO)cc1` gave a composite z-score of -0.0597.

`NC(=O)NCC#Cc1ccc2c(c1)[C@]1(C(=O)N2)[C@H](C(=O)NC[C@H](O)c2ccccc2)[C@H]2C(=O)O[C@H](c3ccccc3)[C@H](c3ccccc3)N2[C@@H]1c1ccc(OCCO)cc1` returned a composite z-score of 0.565.

`O=C1NC(=O)C2C1C=CC(C(O)CCc1ccccc1)N2Nc1ccc(Cl)cc1Cl` (centres undefined) gave a composite z-score of 1.18.

Turning to `CCCCC=C[C@@H](NC(=O)c1ccc(-c2ccccc2)cc1)c1ccccc1`, the composite z-score is -0.0095.

`COc1ccc([Si](C)(C)[C@@H]2[C@@H](CC(=O)N(CCO)Cc3ccccc3)O[C@]3(C(=O)N(Cc4cccc(N5CCOC5=O)c4)c4ccccc43)[C@H]2C)cc1` registered a composite z-score of -0.0388.

Take `CC(C)N1CC=CC23O[C@@H]4C=CCOC(=O)[C@@H]4[C@H]2C(=O)N(CCCO)[C@@H]3C1=O` (some centres undefined): the composite z-score is 0.645.

In the case of `C=CCNC(=O)[C@H]1[C@@H]2C(=O)O[C@@H](c3ccccc3)[C@@H](c3ccccc3)N2[C@@H](c2ccc(O)cc2)[C@]12C(=O)N(C(=O)OCCOC)c1ccccc12`, the composite z-score was -0.548.

`O=C1OCC=C[C@H]2OC34C=CCN(c5ccc(Cl)cc5)C(=O)[C@H]3N(CCO)C(=O)[C@@H]4[C@@H]12` (some centres undefined): the composite z-score stood at 0.601.

Another experiment in a line: binders from COS7 lysate, DM2A8 probe, primary screen, torsin A project, cell lysate, small-molecule microarray, fluorescence 635/667 (AID 1065). The note with it: higher = more signal, COS7 lysate expressing mutant human TOR1A.
In the case of `Cc1ccc(S[C@]2(C(=O)O)CC(=O)N(Cc3cc(C(F)(F)F)cc(C(F)(F)F)c3)[C@@H]2c2ccc(CO)cc2)cc1`, the composite z-score is -0.378.

`CCOC(=O)[C@H]1[C@@H]2C(=O)N3CCC[C@H]3[C@H](O[Si](C(C)C)(C(C)C)C(C)C)[C@H]2C=C2CCN(S(=O)(=O)c3ccc(C)cc3)C[C@H]21` had a composite z-score of 0.336.

Take `CO[C@H]1O[C@H](CO)[C@@H](OC(=O)Nc2ccccc2-c2ccccc2)[C@H](OC(=O)Nc2ccc3c(c2)OCO3)[C@H]1OC(=O)Nc1ccc2c(c1)OCO2`: the composite z-score came out at 0.866.

On to `COc1ccccc1CN1C(=O)c2ccccc2[C@@]2(Cc3ccccc3N(CC(F)(F)F)C2=O)[C@@H]1c1ccc(CO)cc1`, for which the composite z-score came out at 0.252.

The molecule `CN(C)C(=O)[C@@]1(Cc2ccccc2CN=[N+]=[N-])N=C(c2ccc(OCCCO)cc2)O[C@H]1c1ccccc1CN=[N+]=[N-]` yielded a composite z-score of -0.159.

In the case of `COc1ccc(CCN2C(=O)[C@@]3(Cc4ccccc42)c2ccccc2C(=O)N(Cc2ccccc2OC)[C@H]3c2ccc(CO)cc2)cc1`, the composite z-score is -0.277.

Molecule `O=C1C2C=CC(C(O)c3ccc(Br)cc3)N(Nc3ccccc3F)C2C(=O)N1c1ccccc1` (centres undefined) came in with a composite z-score of 0.536.

With `C=CCC(OC(C)=O)[C@@H]1[C@@H](N(Cc2cccc3ccccc23)C(=O)Cc2ccc(OC)cc2)c2cc(OCCCO)ccc2N1C(=O)c1ccc2ccccc2n1` (some centres undefined), the composite z-score was found to be 0.0233.

As for `COC(=O)C(CC#Cc1ccc2c(c1)[C@]1(C(=O)N2)[C@H](c2ccccc2OCCO)N2[C@H](c3ccccc3)[C@H](c3ccccc3)OC(=O)[C@H]2[C@@H]1C(=O)NC[C@H](O)c1ccccc1)C(=O)OC`, the composite z-score was 0.711.

Turning to `COc1ccc([Si](C)(C)[C@H]2[C@H](CCO)O[C@@]3(C(=O)N(Cc4cccc(N5C(=O)COc6ccccc65)c4)c4ccccc43)[C@@H]2C)cc1`, the composite z-score came out at 0.15.

On to `CCCCCCc1nc(C2CC2)cc2c1[Si](C(C)C)(C(C)C)OC2`, for which the composite z-score is -0.376.

`C=CCNC(=O)[C@@H]1[C@H]2C(=O)O[C@H](c3ccccc3)[C@H](c3ccccc3)N2[C@H](c2ccc(O)cc2)[C@@]12C(=O)N(C(=O)OCCOC)c1ccc(C#CC3(O)CCCCCC3)cc12` yielded a composite z-score of -0.548.

In the case of `CC(CO)N1C(=O)[C@@H]2[C@H]3C(=O)OCC=C[C@H]3OC23C=CCN(Cc2ccccc2)C(=O)[C@@H]13` (some centres undefined), the composite z-score is -0.31.

On to `[N-]=[N+]=NCc1ccccc1C[C@@]1(C(=O)NCc2ccccc2)N=C(c2ccc(OCCCO)cc2)O[C@@H]1c1ccccc1N=[N+]=[N-]`, for which the composite z-score came out at 0.421.

`C=CCN1Cc2ccccc2[C@H]2OC(c3ccc(OCCCO)cc3)=N[C@@]2(CC=C)C1=O` displayed a composite z-score of 0.169.

In the case of `Cc1cc(C)cc(N2C(=O)CSC2c2cccc([N+](=O)[O-])c2)c1` (centres undefined), the composite z-score was determined as 0.571.

Turning to `CCOc1cc(C(O)C2C=CC3C(=O)N(C)C(=O)C3N2Nc2ccccc2)ccc1O` (centres undefined), the composite z-score is 0.101.

As to `[N-]=[N+]=Nc1ccccc1C[C@]1(C(N)=O)N=C(c2ccc(OCCCO)cc2)O[C@H]1c1ccccc1N=[N+]=[N-]`, the composite z-score is 0.902.

`NC(=O)NCC#Cc1ccc2c(c1)[C@]1(C(=O)N2)[C@H](C(=O)O)[C@H]2C(=O)O[C@H](c3ccccc3)[C@H](c3ccccc3)N2[C@@H]1c1ccc(OCCO)cc1` gave a composite z-score of 0.35.

With `CCCCCCc1nc(C2CC2)cc2c1[Si](C(C)C)(C(C)C)O[C@H]2c1ccccc1`, the composite z-score turned out to be 0.122.

`COc1cc2c(cc1OC)CN(C(=O)[C@@H]1[C@H]3C(=O)O[C@H](c4ccccc4)[C@H](c4ccccc4)N3[C@H](c3ccc(OCCO)cc3)[C@@]13C(=O)Nc1ccc(C#CC4(O)CCCCCC4)cc13)CC2` came in with a composite z-score of 0.416.

Consider `O=C1C[C@@](C(=O)NCCN2CCOCC2)(c2ccc([N+](=O)[O-])cc2)[C@@H](c2ccc(CO)cc2I)N1C1CCCCC1`, for which the composite z-score was -0.0103.

Consider `COC(=O)[C@@]1(Cc2ccc(F)cc2)[C@H]2c3cc(C(=O)N4CCCC4)n(CCc4ccc(O)c(O)c4)c3C[C@H]2CN1C(=O)c1ccccc1`, for which the composite z-score amounted to 0.109.

`CC(C)N1C(=O)C[C@@](C(=O)NCCCN(C)C)(c2ccc([N+](=O)[O-])cc2)[C@H]1c1ccc(CO)cc1`: the composite z-score was -0.351.

Consider `COC(=O)C1=CC(CCCO)=CC(C2CC2)N(C)C=C1C(=O)OC` (centres undefined), for which the composite z-score is -0.144.

`COC(=O)c1c(CC[C@@H](CO)NC(=O)N2CCC[C@H]2Cn2cc(Cc3ccccc3)nn2)oc(C(C)=O)c1C(=O)OC` registered a composite z-score of 0.268.

For `O=C(N1CCCCC1)[C@@]1(CCS(=O)(=O)c2ccccc2)COC(c2ccc(OCCCO)cc2)=N1`, the composite z-score is 1.92.

`CC1=C[C@@]2(CO)C(=O)[C@]3(CO3)[C@@H]1[C@H]1[C@]2(C)C=C(CO)C(=O)[C@]12CO2` came in with a composite z-score of -0.42.

In the case of `CCCNC(=O)[C@@]1(c2ccc([N+](=O)[O-])cc2)CC(=O)N(C2CCCCC2)[C@@H]1c1ccc(CO)cc1`, the composite z-score came to 0.256.

The molecule `NC(=O)NCC#Cc1ccc2c(c1)[C@]1(C(=O)N2)[C@H](C(=O)NC[C@H](O)c2ccccc2)[C@H]2C(=O)O[C@H](c3ccccc3)[C@H](c3ccccc3)N2[C@@H]1c1ccc(OCCO)cc1` came in with a composite z-score of 0.699.

Molecule `O=C1NC(=O)C2C1C=CC(C(O)CCc1ccccc1)N2Nc1ccc(Cl)cc1Cl` (centres undefined) had a composite z-score of 1.42.

`CCCCC=C[C@@H](NC(=O)c1ccc(-c2ccccc2)cc1)c1ccccc1` displayed a composite z-score of -0.0424.

For `COc1ccc([Si](C)(C)[C@@H]2[C@@H](CC(=O)N(CCO)Cc3ccccc3)O[C@]3(C(=O)N(Cc4cccc(N5CCOC5=O)c4)c4ccccc43)[C@H]2C)cc1`, the composite z-score amounted to 1.02.

Molecule `CC(C)N1CC=CC23O[C@@H]4C=CCOC(=O)[C@@H]4[C@H]2C(=O)N(CCCO)[C@@H]3C1=O` (some centres undefined) displayed a composite z-score of 1.64.

As to `C=CCNC(=O)[C@H]1[C@@H]2C(=O)O[C@@H](c3ccccc3)[C@@H](c3ccccc3)N2[C@@H](c2ccc(O)cc2)[C@]12C(=O)N(C(=O)OCCOC)c1ccccc12`, the composite z-score stood at 0.267.

Take `O=C1OCC=C[C@H]2OC34C=CCN(c5ccc(Cl)cc5)C(=O)[C@H]3N(CCO)C(=O)[C@@H]4[C@@H]12` (some centres undefined): the composite z-score is -0.515.
